About 2,000 (36%) of roughly 5,500 compounds were called active. About 18% were inconclusive and are not listed. Cut-off read from the data, not from the text of the source: active = normalized growth mostly below about 0.91 (no sharp cut-off); inconclusive = no clear call, values can overlap the other calls; inactive = mostly above about 0.92. This is one part of the list.
Test: chemical genetic growth profiling, strain panel (AID 1159580);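 note: tested at 20 µM; growth read once vehicle control cultures reached saturation at 30 °C; 1 = growth at the plate median or of vehicle wells; lower values mean less growth of the strain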
Settings: growth OD

Measured: normalized growth

O=C(O)CF
inactive: S. cerevisiae deletion strains, locus YJR043C, strain POL32, hits give low values 0.984 | S. cerevisiae deletion strains, locus YJR075W, strain HOC1, hits give low values 0.992 | S. cerevisiae deletion strains, locus YKL009W, strain mrt4, hits give low values 0.915 | S. cerevisiae deletion strains, locus YKL068W, hits give low values 1.01 | S. cerevisiae deletion strains, locus YKL085W, strain MDH1 (second series), hits give low values 1 | S. cerevisiae deletion strains, locus YKL085W, strain MDH1, hits give low values 1 | S. cerevisiae deletion strains, locus YKL160W, strain elf1, hits give low values 0.988 | S. cerevisiae deletion strains, locus YKL190W, strain CNB1, hits give low values 1 | S. cerevisiae deletion strains, locus YKR001C, strain vps1, hits give low values 0.976 | S. cerevisiae deletion strains, locus YKR026C, strain gcn3, hits give low values 1.03 | S. cerevisiae deletion strains, locus YKR091W, strain srl3, hits give low values 1.02 | S. cerevisiae deletion strains, locus YLL001W, strain dnm1, hits give low values 1.02 | S. cerevisiae deletion strains, locus YLL026W, hits give low values 1.01 | S. cerevisiae deletion strains, locus YLL041C, strain sdh2, hits give low values 1.03 | S. cerevisiae deletion strains, locus YLR027C, strain aat2, hits give low values 1.01 | S. cerevisiae deletion strains, locus YLR039C, strain RIC1, hits give low values 0.997 | S. cerevisiae deletion strains, locus YLR058C, strain SHM2, hits give low values 0.993 | S. cerevisiae deletion strains, locus YLR102C, strain apc9, hits give low values 0.99 | S. cerevisiae deletion strains, locus YLR221C, strain rsa3, hits give low values 1.03 | S. cerevisiae deletion strains, locus YLR258W, strain gsy2, hits give low values 1.04 | S. cerevisiae deletion strains, locus YLR262C, strain YPT6 (second series), hits give low values 1.04 | S. cerevisiae deletion strains, locus YLR262C, strain YPT6, hits give low values 1.01 | S. cerevisiae deletion strains, locus YLR268W, strain sec22, hits give low values 0.974 | S. cerevisiae deletion strains, locus YLR320W, strain mms22, hits give low values 1.04 | S. cerevisiae deletion strains, locus YLR330W, strain CHS5, hits give low values 0.991 | S. cerevisiae deletion strains, locus YLR342W, strain FKS1 (second series), hits give low values 0.989 | S. cerevisiae deletion strains, locus YLR342W, strain FKS1, hits give low values 1.02 | S. cerevisiae deletion strains, locus YLR357W, strain rsc2, hits give low values 1.02 | S. cerevisiae deletion strains, locus YLR370C, strain arc18, hits give low values 1.04 | S. cerevisiae deletion strains, locus YLR371W, strain rom2, hits give low values 0.968 | S. cerevisiae deletion strains, locus YLR384C, strain iki3, hits give low values 1.02 | S. cerevisiae deletion strains, locus YLR418C, strain cdc73, hits give low values 1.04 | S. cerevisiae deletion strains, locus YML016C, strain PPZ1, hits give low values 0.99 | S. cerevisiae deletion strains, locus YML032C, strain rad52, hits give low values 0.947 | S. cerevisiae deletion strains, locus YML120C, strain ndi1, hits give low values 1.04 | S. cerevisiae deletion strains, locus YML124C, strain tub3, hits give low values 0.985 | S. cerevisiae deletion strains, locus YMR058W, strain fet3, hits give low values 1.02 | S. cerevisiae deletion strains, locus YMR078C, strain ctf18, hits give low values 0.984 | S. cerevisiae deletion strains, locus YMR125W, strain sto1, hits give low values 0.986 | S. cerevisiae deletion strains, locus YMR129W, hits give low values 1.02 | S. cerevisiae deletion strains, locus YMR205C, strain PFK2, hits give low values 1.02 | S. cerevisiae deletion strains, locus YMR223W, strain ubp8, hits give low values 0.94 | S. cerevisiae deletion strains, locus YMR231W, strain pep5, hits give low values 1.02 | S. cerevisiae deletion strains, locus YMR263W, strain SAP30, hits give low values 1.02 | S. cerevisiae deletion strains, locus YMR307W, strain GAS1, hits give low values 0.945 | S. cerevisiae deletion strains, locus YNL067W, strain RPL9B, hits give low values 1.02 | S. cerevisiae deletion strains, locus YNL071W, strain lat1, hits give low values 1.03 | S. cerevisiae deletion strains, locus YNL128W, strain TEP1, hits give low values 1.01 | S. cerevisiae deletion strains, locus YNL153C, strain GIM3, hits give low values 1.04 | S. cerevisiae deletion strains, locus YNL209W, strain ssb2, hits give low values 1.02 | S. cerevisiae deletion strains, locus YNL233W, strain BNI4, hits give low values 1.02 | S. cerevisiae deletion strains, locus YNL248C, strain rpa49, hits give low values 0.972 | S. cerevisiae deletion strains, locus YNL250W, strain rad50, hits give low values 0.987 | S. cerevisiae deletion strains, locus YNL271C, strain bni1, hits give low values 0.985 | S. cerevisiae deletion strains, locus YNL298W, strain CLA4, hits give low values 0.94 | S. cerevisiae deletion strains, locus YNL307C, strain MCK1, hits give low values 0.954 | S. cerevisiae deletion strains, locus YNL322C, strain KRE1 (second series), hits give low values 1.02 | S. cerevisiae deletion strains, locus YNL322C, strain KRE1, hits give low values 1 | S. cerevisiae deletion strains, locus YNR049C, strain mso1, hits give low values 1.02 | S. cerevisiae deletion strains, locus YNR052C, strain pop2, hits give low values 0.949 | S. cerevisiae deletion strains, locus YOL006C, strain TOP1, hits give low values 0.988 | S. cerevisiae deletion strains, locus YOL012C, strain htz1 1.93 | S. cerevisiae deletion strains, locus YOL147C, strain pex11, hits give low values 0.993 | S. cerevisiae deletion strains, locus YOR001W, strain rrp6, hits give low values 1.03 | S. cerevisiae deletion strains, locus YOR061W, strain CKA2, hits give low values 0.975 | S. cerevisiae deletion strains, locus YOR069W, strain VPS5, hits give low values 0.99 | S. cerevisiae deletion strains, locus YOR070C, strain gyp1, hits give low values 1.02 | S. cerevisiae deletion strains, locus YOR080W, strain dia2, hits give low values 1.02 | S. cerevisiae deletion strains, locus YOR083W, strain WHI5, hits give low values 0.992 | S. cerevisiae deletion strains, locus YOR106W, strain vam3, hits give low values 0.998 | S. cerevisiae deletion strains, locus YOR136W, strain idh2, hits give low values 0.978 | S. cerevisiae deletion strains, locus YOR144C, strain elg1, hits give low values 0.987 | S. cerevisiae deletion strains, locus YOR265W, strain rbl2, hits give low values 1.02 | S. cerevisiae deletion strains, locus YOR270C, strain vph1, hits give low values 1.02 | S. cerevisiae deletion strains, locus YOR290C, strain snf2, hits give low values 1.02 | S. cerevisiae deletion strains, locus YOR316C, strain cot1, hits give low values 0.984 | S. cerevisiae deletion strains, locus YPL051W, strain arl3, hits give low values 1 | S. cerevisiae deletion strains, locus YPL055C, strain LGE1, hits give low values 1.04 | S. cerevisiae deletion strains, locus YPL078C, strain atp4, hits give low values 0.982 | S. cerevisiae deletion strains, locus YPL106C, strain sse1, hits give low values 1.06 | S. cerevisiae deletion strains, locus YPL240C, strain hsp82, hits give low values 1.02 | S. cerevisiae deletion strains, locus YPL241C, strain CIN2, hits give low values 0.998 | S. cerevisiae deletion strains, locus YPR119W, strain clb2, hits give low values 1 | S. cerevisiae deletion strains, locus YPR141C, strain kar3, hits give low values 0.993 | S. cerevisiae deletion strains, locus YPR163C, strain tif3, hits give low values 0.993 | S. cerevisiae deletion strains, locus YPR167C, strain met16, hits give low values 0.99 | S. cerevisiae deletion strains, strain wtn01, hits give low values 0.992 | S. cerevisiae strains, strain wild type, hits give low values 0.999
active: S. cerevisiae deletion strains, locus YOR184W, strain ser1, hits give low values 0.872

— PubChem BioAssay AID1159580 (chemical genetic matrix, 2015)
